Measured values reported in ChEMBL document CHEMBL3988442, “University of Dundee, Small-Polar-MMV Screening Library” (2021).
About 13,000 (27%) of roughly 48,000 compounds showed an effect of 50% or more. This is one part of the list.

test system: Wolbachia pipientis; assay: Anti-Wolbachia Cell-Based Screen; type: functional; design: scale not given: in the data most compounds retested in dose-response had high values; details: 5 µM

Compound	Percent Effect [%]
Cc1cc(C(=O)N2CCCCC2C)ccc1NCC(=O)N1CCOCC1 (stereo not drawn)	-5.879
COc1ccc(F)c(-c2cc(C)nc(N)n2)c1	-7.785
CN1CCOC(CNCc2ccc(OCc3ccccn3)cc2)C1 (stereo not drawn)	111
O=C(NC1CCCC1)NC1CCc2[nH]c(=O)ccc2C1 (stereo not drawn)	2.289
CC(=O)NCc1ccc(C(=O)N2CCCC2c2cnn(C)c2)cc1 (stereo not drawn)	89.24
COCC1CCN(CCOc2ccc(C#N)cc2OC)CC1	-11.6
Cc1noc(C(C)C)c1C(=O)NCc1ccc(N(C)C)c(F)c1	78.48
CN1CC[C@H](N(Cc2ccccc2)CC2CC2)C[C@H](O)C1	101.2
CNC(=O)CS(=O)(=O)Cc1coc(-c2ccc(F)cc2)n1	-9.885
O=C(c1ccncc1F)N1CCc2ncnc(N3CCOCC3)c2CC1	22.92
Cc1nc(O)cc(CCNc2nccc(CCC(F)(F)F)n2)n1	19.69
CC(CNC(=O)Nc1cn[nH]c1)N1CCCC1 (stereo not drawn)	127.7
O=C1N(c2ccc(Br)cc2)Cc2nc(=O)[nH]n21	13.29
COc1ccc(C2CC(=O)c3c(O)cc(O)cc3O2)cc1O (stereo not drawn)	-2.499
Cc1csc2c(N3CCC(NCCCc4ccncc4)CC3)ncnc12	-7.721
Cc1cnn(CC2CCCCN2C(=O)c2ccccc2-n2cccn2)c1 (stereo not drawn)	109.2
Cn1ccc(C(=O)NCC2(O)CCN(c3cnccn3)C2)n1 (stereo not drawn)	120.2
O=C(NC[C@H]1OC[C@@H](NCc2ccccn2)[C@@H]1O)c1ccc(F)cc1	4.298
COCCn1cc(C(=O)N2CCCC2c2cc(C)no2)ccc1=O (stereo not drawn)	-14.99
Cc1n[nH]c(C)c1CCNC(=O)Nc1ccc2c(c1)COC2	-11.47
CC(C)c1nc(CN(C)C(=O)c2ccccc2C2CCNC2)cs1 (stereo not drawn)	31.56
CCCNC(=O)CCC(=O)Nc1ccc(-n2cncn2)c(F)c1	-8.923

Compound	Percent Effect [%]
Cc1cnn(CC2CN(Cc3nnc(-c4ccccc4)o3)CCO2)c1 (stereo not drawn)	113.1
CC(NS(=O)(=O)N(C)C)c1cccc(-n2cccn2)c1 (stereo not drawn)	-7.408
CSc1ccc(C2CC(=O)Nc3c2c(=O)[nH]c2ncnn32)cc1 (stereo not drawn)	-5.097
Cc1nc(N2CCN(C)CC2)ncc1C(=O)N1CCCCCC1	100.3
O=c1cc(-c2cccnc2)nc(-c2ccc(CN3CC[C@H](O)C3)cc2)[nH]1	-0.3576
Cc1ccc(CNc2n[nH]c(C)n2)cc1	101.1
OC1CCCOC12CCN(Cc1nnc(-c3cccnc3)o1)CC2 (stereo not drawn)	-12.47
CCN1CCN(CC(O)c2ccc(F)cc2)CC1 (stereo not drawn)	5.506
COCCN1CC2(CCOCC2)c2cc(NC(=O)C3CC=CC3)ccc21.O=C(O)C(F)(F)F	98.06
Cc1cc(C)n(C(=O)Cn2nc(C)c(I)c2C)n1	66.77
CC(C)NC(=O)C1CN(C(=O)c2cccs2)CC12CCOCC2 (stereo not drawn)	-10.16
CCN1Cc2ccccc2N(C(=O)C2CCC2)CCC1=O	94.47
CCOCC(O)CN1CCN(C(=O)c2ccc(OC)cc2F)CC1 (stereo not drawn)	5.863
CCS(=O)(=O)N1CCc2ccc(NC(=O)NC(C)(C)C)cc21	107.2
Cc1ccc(Cc2sc(NC(=O)C(C)S(C)(=O)=O)nc2C)cc1 (stereo not drawn)	-9.615
CCC(C)N(Cc1ccc(C)cc1)Cc1c[nH]c(C)n1 (stereo not drawn)	14.09
CC(=O)Nc1nc2c(s1)C(C)(C)Nc1ccccc1S2	66.2
NCc1cc(NCC(c2ccccn2)N2CCOCC2)ncn1 (stereo not drawn)	-3.716
CCN1CC[C@@H]2OC[C@H](C(=O)NCc3cccs3)C[C@@H]2C1	91.2
O=C(O)C(F)(F)F.O=C(c1ccc[nH]1)N1CC[C@@H](OCC2CC2)[C@@H]1Cc1cccnc1	9.663
Cc1cc(C)n(-c2nc(C(=O)NCCN3CCC(C)CC3)cs2)n1	74.92
O=C(CN1CCOCS1(=O)=O)NCCc1ccc(Cl)cc1	2.599

Compound	Percent Effect [%]
COc1cc(CNC(=O)N2CCCC2c2cc(C)no2)ccn1 (stereo not drawn)	-13.9
Cc1ccsc1[C@@H]1CCN(C(=O)c2cc3ccccc3[nH]2)C[C@H]1O	-6.106
O=C(NCC(F)(F)F)C(c1cccnc1)N1CCOCC1 (stereo not drawn)	-10.65
CO[C@H]1CCN(Cc2c(C)noc2C)[C@@H]2CN(Cc3cccnc3)C[C@H]12.O=C(O)C(F)(F)F.O=C(O)C(F)(F)F.O=C(O)C(F)(F)F	114.1
CCS(=O)(=O)c1ncc(CN(C)CCc2ccccn2)n1CCOC	-7.108
CCNC(=O)c1nnn(Cc2ccccc2)c1OC	0.7251
Cc1ccc(-c2nc(CSCCC(=O)NC(N)=O)co2)c(C)c1	110.2
Brc1csc(CNCc2nnc3n2CCC3)c1	-6.201
Cc1c(C(=O)N(C)CC(C)O)sc2nc(C(F)(F)F)ccc12 (stereo not drawn)	9.483
NC(=O)NCC1CCCCN1Cc1nc(-c2ccco2)no1 (stereo not drawn)	116.5
COCCCC1CCCCN1C(=O)c1ccc(SCCO)cc1 (stereo not drawn)	-1.649
COc1ccc(C)cc1-n1cnnc1CC1CCNCC1	5.267
CN1CC[C@H]2[C@H](C[C@@H](Cn3cncn3)N2c2nccs2)C1	-5.255
CCOC(=O)CCCN1CCCC(C(=O)Nc2ccc(Cl)cn2)C1 (stereo not drawn)	-9.707
CNc1snc(C)c1C(=O)N1CCCC(n2nc(C)cc2C)C1 (stereo not drawn)	-4.797
O=C(C1CCOC1)N1CCN(CCn2cccn2)c2ncccc2C1.O=C(O)C(F)(F)F (stereo not drawn)	122
Cc1cccc(C(=O)N2CCN(S(C)(=O)=O)[C@@H]3CS(=O)(=O)C[C@@H]32)n1	-7.495
CCn1ncc2c1CCCC2NCC1=Cc2ccccc2OC1 (stereo not drawn)	-5.815
CN(C)C(=O)N1CCC2(CC1)COCCN(c1ncccn1)C2	89.78
COc1ccc(N(C(=O)c2ccccn2)C(C)C)cc1F	1.663
Cl.c1cncc(CNCc2cccs2)c1	109.5
Cc1ccc(C(=O)N2CCCC(N(C)C(=O)OC(C)(C)C)C2)o1 (stereo not drawn)	9.731

Compound	Percent Effect [%]
COCc1noc(C2(c3ccc(F)cc3)CCC2)n1	-10.25
COc1ccc2c(c1)OCC(CNC(=O)c1ccc(=O)n(C)c1)C2 (stereo not drawn)	0.3526
Cc1nnc(CN(Cc2cccc(Cl)c2)C(C)C)o1	-3.327
CN(Cc1ccccc1)C(=O)CCN1C[C@H](C2CC2)[C@@H](N(C)C)C1	117.2
CCCN1CCN(C(=O)c2ccc3nc(C)oc3c2)[C@H]2CS(=O)(=O)C[C@H]21	-5.857
CCc1ccc(-c2ncc3c(n2)N(C)CCN(CCN(C)C)C3=O)cc1	95.82
Cc1c(C(C)NC2CSCCSC2)cnn1-c1ccc(F)cc1F (stereo not drawn)	-0.1798
Cn1c(C(F)(F)F)nn(CCNC(=O)CCc2ccccc2)c1=O	8.562
Cn1nnc2c1CCN(CC1CC1)C2COCC1CC1.O=C(O)C(F)(F)F (stereo not drawn)	12.72
CCCS(=O)(=O)N1CCC2(CCCN(Cc3cccc(F)c3F)C2=O)C1 (stereo not drawn)	-35.96
Cc1noc(C)c1CN1C(=O)[C@H]2CC[C@@H]1CN(Cc1cccnc1N)C2	18.74
O=C1O[C@@H]2CN(Cc3cccc(O)c3)C[C@@H]2N1CCCN1CCOCC1	15.85
OCCN(Cc1nc(-c2ccc3c(c2)OCO3)no1)CC1CC1	-12.91
O=C(C1CC=CC1)N1CC[C@H]2[C@@H]1CCC(=O)N2c1ccccc1	-0.4954
O=C(Cn1cccn1)NCC1CCCN(Cc2ccccc2)C1 (stereo not drawn)	8.029
Cc1ccc2c(c1C)OCC2NCc1cccc(C#N)c1 (stereo not drawn)	-16
CCC[C@H]1CN(C2CCOCC2)C[C@@H]1NC(=O)CCn1ccnc1C	0.5076
O=C(O)C(F)(F)F.O=C(O)C(F)(F)F.c1csc(CN2CCOCC3(CCN(C4CCOCC4)C3)C2)n1 (stereo not drawn)	4.386
CC(=O)c1cccc(NC(=O)N2CCCCC2CN2CCCC2=O)c1 (stereo not drawn)	-4.61
COc1c(C2CCCN2Cc2nnc(C3CC3)n2C)c(C)nn1C (stereo not drawn)	1.396
COc1ccc(C2CCCCCN2Cc2nnc(C)o2)cc1 (stereo not drawn)	-42.58
N#Cc1cnc2ccccc2c1N1CCN(C(=O)C2CCC2)CC1	4.022

Compound	Percent Effect [%]
CN[C@@H](CO)C(=O)NCc1cc2n(n1)CCCN(C1CCCCC1)C2	120.8
OC(CN(Cc1ccccc1)Cc1ccon1)c1cccs1 (stereo not drawn)	-5.25
Cc1cccc(N2CCN(C(=O)CN3CCC(C(N)=O)CC3)CC2)c1	3.313
CC(C)C(NC(=O)c1ccc(Cl)cc1Cl)C(=O)Nc1cnn(C)c1 (stereo not drawn)	12.86
NC(=O)C1CCN(C(=O)c2ccccc2OCc2ccccc2Cl)CC1	5.008
O=C(NCCNc1cccnc1)C(c1cccnc1)N1CCCC1 (stereo not drawn)	-8.824
CCc1nc(CN(C)C(=O)NCc2cccc(NC(C)=O)c2)cs1	-8.024
O=C(NCCCNC(=O)c1ccc(F)cc1F)c1cccc(O)c1	113.1
CC(=O)c1cn(CCC(=O)NCCC(=O)O)c2ccccc12	11.28
Cc1ccccc1CCC1CCCN(Cc2c(C)[nH]c(=O)[nH]c2=O)C1 (stereo not drawn)	11.3
CCCn1nc(-c2nc(C3CC3)no2)ccc1=O	-1.199
Cc1cccc(C(C(=O)N2CC(Oc3ccccc3F)C2)N(C)C)c1 (stereo not drawn)	3.868
Cc1cccc(CN2CCN(C(=O)c3cccnc3O)CC2)c1	-8.356
CCN(Cc1ccncc1)C(=O)CCn1c(C)cc2ccccc21	-6.043
CC(C)NC(=O)[C@H]1C[C@@H]2[C@@H](C1)OCCN2Cc1ccsc1.O=C(O)C(F)(F)F	9.511
Cc1nc(C(=O)N2CCC(Cc3cnc4[nH]ccc4c3)C2)co1 (stereo not drawn)	-2.794
c1ccc(OCCSC2=NCCN2)cc1	-0.348
CC(C)c1cc(NCC(O)c2ccccn2)n2nccc2n1 (stereo not drawn)	16.27
Cc1cnn(CC2CCCCN2C(=O)c2cnc3n[nH]c(C)c3c2)c1 (stereo not drawn)	131.8
Cc1cc(-c2nccs2)nc(C2CCN(Cc3cccs3)CC2)n1	113.5
